For assay [1] the following is noted: Ebola virus entry assay, green fluorescence channel.
The conditions of assay [2]: Ebola virus entry assay, blue channel fluorescence.
For assay [3] the following is noted: Ebola virus entry assay, ratio channel.
The conditions of assay [4]: Ebola virus entry assay, reporter ratio channel; Channel type: primary.
Assay [5] in a line: qHTS assay for measurement of the activity of small molecule inhibitors on Zika virus induced Caspase-3 activity in human iPSC derived neural progenitor cells (hNPCs) (AID 1224857; active = well fitted curve in the direction sought with a large enough effect; an effect the other way counts as inactive or inconclusive; note: % of control where 0% means no effect; nearly all actives have a fitted effect of over 65% in size). Particulars: hNPCs ZIKV-induced caspase-3/7, Caspase-Glo luminescence, 6 h; series mostly up to 45.7 µM. In short, it runs like this:
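Caspase-3/7 induction by a 6-hour ZIKV infection was quantified with a luminescent Caspase-Glo 3/7 reagent incubated 30 minutes at room temperature. Compounds were preincubated with hNPCs for 1 hour; inhibition was calculated against uninfected and infected control wells.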
On the technique in general: Quantitative high-throughput screening tests each substance at several concentrations.

Assay [6] can be described thus: qHTS assay for measurement of the activity of small molecule inhibitors on Zika virus induced Caspase-3 activity in human astrocytoma cells (AID 1224859; active = well fitted curve in the direction sought with a large enough effect; an effect the other way counts as inactive or inconclusive;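 note: plate controls were ZIKV-infected untreated cells for no effect and uninfected cells for full effect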). The following applies: SNB-19 ZIKV-induced caspase-3/7, luminescence, 6 h; series mostly up to 45.7 µM. In outline:
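In SNB-19 cells plated at 250 cells/well and grown 16-20 h, compounds were applied 1 h before ZIKV (2 FFU/cell). Six hours later caspase-3/7 luminescence was recorded.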

A short description of assay [7]: qHTS assay to identify small molecule inhibitors of chordoma cells - UCH-1 (AID 1259355; active = well fitted curve in the direction sought with a large enough effect; an effect the other way counts as inactive or inconclusive; note: % is set by controls: 0 for no effect and ±100 for the full control effect; nearly all actives have a fitted effect of over 55% in size). The following applies: UCH-1 chordoma viability, CellTiter-Glo, 48 h, combination; series mostly up to 46.1 µM. In outline:
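800 cells/well, overnight attach; compounds pinned at 15 concs, then auranofin/camptothecin/doxorubicin/rubitecan/topotecan combo added; 48hr 37 C, 5% CO2; CellTiter-Glo, 30min RT, luminescence.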

Assay [8] in a line: qHTS assay to identify small molecule inhibitors of chordoma cells - UCH-2 (AID 1259356; active = well fitted curve in the direction sought with a large enough effect; an effect the other way counts as inactive or inconclusive; note: % is set by controls: 0 for no effect and ±100 for the full control effect). The following applies: UCH-2 chordoma viability, CellTiter-Glo ATP luminescence, 48 h; series mostly up to 46.1 µM.

Molecules are shown by their SMILES. Values without a mark were called inactive. Results filed as inconclusive are left out. For some assays here: Potency and affinity values are given separately. The source made the active and inactive calls. Unless noted, the rule behind the calls is not given here.
Throughout, for efficacy: 0% is about no effect.

For `CCN(CC)Cc1nccn1-c1ccc([N+](=O)[O-])cc1C(=O)c1ccccc1Cl`, in assay [1], the efficacy was 96.4%. Also, the concentration at half-maximal activity (AC50) in assay [2] and in assay [4] was 39.8 µM (active) each time. Further, the outcome in assay [3] and in assay [6] was inactive. In addition, in assay [5], the Potency entry was “inactive”.

In the case of `Oc1ccc2[nH]cc(CCCCN3CC=C(c4ccccc4)CC3)c2c1`, in assay [1], the efficacy was 50.4%. In addition, the AC50 in assay [2] is 6.31 µM (active); in assay [3], 8.91 µM (active); in assay [4], 8.91 µM (active). The Potency entry in assay [5], in assay [7] and in assay [8] was “inactive” throughout. The outcome in assay [6] was inactive.

In the case of `CN1CCC(N(Cc2ccccc2)c2ccccc2)CC1`, the efficacy in assay [1] is 45.7%. Further, the AC50 was 7.08 µM (active) in assay [2], 4.47 µM (active) in assay [3] and 4.47 µM (active) in assay [4]. For the same compound, the Potency entry in assay [5] is “inactive”. Besides, the compound was called inactive in assay [6].

On to `CCOC(C(=O)OCCN(C)C)(c1ccccc1)c1ccccc1`, for which, in assay [1], the efficacy is 59.7%. In addition, the half-maximal activity concentration (AC50) in assay [2] is 22.4 µM (active); in assay [3], 25.1 µM (active); in assay [4], 25.1 µM (active). Further, the Potency entry in assay [5] is “inactive”. The compound was called inactive in assay [6].

As to `Cc1nnc2n1-c1sc(CCC(=O)N3CCOCC3)cc1C(c1ccccc1Cl)=NC2`, in assay [1], the efficacy was 52.3%. Further, the compound was classed as inactive in assay [2], in assay [3], in assay [4] and in assay [6]. The Potency entry in assay [5] is “inactive”.

For `COc1cc(C[C@@H](C)N)c(OC)cc1C`, the efficacy in assay [1] was 32.9%. In addition, the AC50 in assay [2] and in assay [4] was 35.5 µM (active) throughout. Also, the result in assay [3] and in assay [6] was inactive. In addition, the Potency entry in assay [5] was “inactive”.

On to `CCc1ccc(C2CCNCC2)cc1`, for which, in assay [1], the efficacy was 65.4%. In addition, the concentration at half-maximal activity (AC50) in assay [2] was 25.1 µM (active); in assay [4], 31.6 µM (active). For the same compound, the outcome in assay [3] and in assay [6] was inactive. In addition, in assay [5], the Potency entry is “inactive”.

With `CCOC(=O)C1(c2ccccc2)CCN(CCc2ccc(N)cc2)CC1`, the efficacy in assay [1] is 105%. The AC50 in assay [2] is 28.2 µM (active); in assay [3], 20 µM (active); in assay [4], 20 µM (active). Also, the Potency result in assay [5] was “inactive”. Further, the result in assay [6] was inactive.

As for `C[C@]12Cc3nonc3C[C@@H]1CC[C@@H]1[C@@H]2CC[C@@]2(C)[C@H]1CC[C@]2(C)O`, the efficacy in assay [1] was 48.4%. Also, the concentration at half-maximal activity (AC50) in assay [2] is 15.8 µM (active); in assay [3] it was 17.8 µM (active); in assay [4], 17.8 µM (active). The Potency entry in assay [5], in assay [7] and in assay [8] was “inactive” each time. For the same compound, the call in assay [6] was inactive.

As for `CC(C(O)c1ccccc1)N(C)C/C=C/c1ccccc1` (stereo unspecified), the efficacy in assay [1] was 90.1%. Moreover, the AC50 in assay [2] is 22.4 µM (active); in assay [4] it was 35.5 µM (active). Moreover, the result in assay [3] and in assay [6] was inactive. The Potency entry in assay [5] was “inactive”.

As for `COc1cc(C[C@@H](C)N)c(OC)cc1Br`, the efficacy in assay [1] is 42.4%. The half-maximal activity concentration (AC50) in assay [2], in assay [3] and in assay [4] was 31.6 µM (active) in each case. Further, the Potency result in assay [5] was “inactive”. Besides, the call in assay [6] was inactive.

Turning to `C[C@H](CN1CCOCC1)C(C(=O)N1CCCC1)(c1ccccc1)c1ccccc1`, the efficacy in assay [1] was 92.9%. Besides, the AC50 was 35.5 µM (active) in assay [2] and 44.7 µM (active) in assay [4]. Besides, the outcome in assay [3] and in assay [6] was inactive. The Potency result in assay [5] is “inactive”.

With `COc1cc(CC(C)N)c(OC)cc1Br` (stereo unspecified), in assay [1], the efficacy was 80.6%. For the same compound, the values for the concentration at half-maximal activity (AC50) in assay [2] and in assay [4] were 31.6 µM (active) and 39.8 µM (active), respectively. Moreover, the outcome in assay [3] and in assay [6] was inactive. In addition, the Potency entry in assay [5] was “inactive”.

As to `CN1C2CCC(C)(C)C1CC(OC(=O)C(O)(c1cccs1)c1cccs1)C2` (stereo unspecified), the efficacy in assay [1] is 75.5%. In addition, the results for the concentration at half-maximal activity (AC50) in assay [2], in assay [3] and in assay [4] were 20 µM (active), 15.8 µM (active) and 15.8 µM (active), respectively. Also, the Potency entry in assay [5] is “inactive”. Also, in assay [6], the compound was classed as inactive.

Regarding `CC(=O)OC1(c2ccccc2)CCN(CCc2ccccc2)CC1`, the efficacy in assay [1] was 56.2%. Also, the AC50 in assay [2], in assay [3] and in assay [4] was 31.6 µM (active) in each case. Further, the Potency result in assay [5] is “inactive”. Besides, the result in assay [6] was inactive.

For `O=C(N[C@H]1N=C(c2ccccc2F)c2cccc3c2N(CC3)C1=O)c1cc2ccccc2[nH]1`, in assay [1], the efficacy was -43.7%. In addition, the AC50 is 17.8 µM (active) in assay [2], 20 µM (active) in assay [3] and 20 µM (active) in assay [4]. The Potency entry in assay [5] was “inactive”. Besides, in assay [6], the call was inactive.

On to `CN1C(=O)[C@@H](NC(=O)c2cc3ccccc3[nH]2)N=C(c2ccccc2)c2ccccc21`, for which the efficacy in assay [1] is -160%. In addition, the AC50 in assay [2] is 39.8 µM (active). Further, the outcome in assay [3], in assay [4] and in assay [6] was inactive. Besides, the Potency entry in assay [5], in assay [7] and in assay [8] was “inactive” in each case.

`CCC(=O)C(CCN(C)C)(c1ccccc1)c1ccccc1`: the efficacy in assay [1] was 68.8%. Besides, the concentration at half-maximal activity (AC50) in assay [2] was 28.2 µM (active); in assay [3], 31.6 µM (active); in assay [4], 31.6 µM (active). In addition, the Potency entry in assay [5] is “inactive”. Further, the call in assay [6] was inactive.

For `CC(Cc1ccccc1)NCCCCl` (stereo unspecified), the efficacy in assay [1] was 66.3%. Besides, the values for the concentration at half-maximal activity (AC50) in assay [2], in assay [3] and in assay [4] were 22.4 µM (active), 35.5 µM (active) and 35.5 µM (active), respectively. For the same compound, the Potency entry in assay [5] was “inactive”. Further, in assay [6], the result was inactive.

For the compound `CC[C@H]1C[C@@H]2C[C@H]3c4[nH]c5ccc(OC)cc5c4CCN(C2)[C@@H]13`, in assay [1], the efficacy is 66.1%. Also, the AC50 in assay [2] was 31.6 µM (active); in assay [3] it was 39.8 µM (active); in assay [4] it was 39.8 µM (active). In addition, the Potency result in assay [5] is “inactive”. Besides, in assay [6], the result was inactive.

Regarding `O=C1CN2CCOC2(c2ccccc2Cl)c2cc(Cl)ccc2N1` (stereo unspecified), in assay [1], the efficacy was 46.2%. The outcome in assay [2], in assay [3], in assay [4] and in assay [6] was inactive. Further, in assay [5], the Potency entry was “inactive”.

For `C=CCN1CC[C@]23CCCC[C@H]2[C@H]1Cc1ccc(O)cc13`, in assay [1], the efficacy is 55.2%. The AC50 in assay [2] and in assay [4] was 39.8 µM (active) in each case. In addition, the outcome in assay [3] and in assay [6] was inactive. For the same compound, the Potency entry in assay [5], in assay [7] and in assay [8] was “inactive” in each case.

Regarding `CCC(OC(C)=O)C(CC(C)NC)(c1ccccc1)c1ccccc1` (stereo unspecified), in assay [1], the efficacy is -236%. In addition, the values for the AC50 in assay [2], in assay [3] and in assay [4] were 3.98 µM (active), 2.51 µM (active) and 2.51 µM (active), respectively. In addition, the Potency result in assay [5] was “inactive”. The compound was classed as inactive in assay [6].

Usually AC50 stands for the concentration giving half of the maximal activity seen.

Source of the values: PubChem BioAssay (NCATS).
